From PubChem BioAssay (NCATS) come the findings set out here.

The nature of test [1]: P-glycoprotein substrates identified in KB-8-5-11 adenocarcinoma cell line, qHTS therapeutic library screen (AID 1346987). Further: nearly all actives have a fitted effect of over 65% in size. Further: potency means the concentration at half of the fitted maximal effect. The method, boiled down:
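In this qHTS, P-gp-rich KB-8-5-11 cells received library compounds across a concentration range. Viability was quantified by luminescence after 72 h at 37 degree C.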
Background: In qHTS, concentration-response curves come from the screen itself.

Test [2] is described as follows: NS1 protein of Zika virus - qHTS assay to identify small molecule inhibitors in human HEK 293 cells (AID 1347053). Further: series mostly up to about 46 µM; nearly all actives have a fitted effect of over 55% in size. A digest of the protocol: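 In this cell-based screen, HEK 293 cultures received compound for one hour before Zika MR766 at MOI = 0.5. NS1 was quantified 24 hours later by TR-FRET, normalized to virus-free wells and infected wells.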
A short description of test [3]: qHTS of pediatric cancer cell lines to identify multiple opportunities for drug repurposing: Primary screen for TC32 cells (AID 1347089). Further: nearly all actives have a fitted effect of over 60% in size. The method, boiled down:
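A viability screen of TC32 cells was run over 48 h, with primary MIPE doses spanning 0.78 nM–46 µM and NPC doses 0.59 nM–46 µM. ATP luminescence (CellTiter-Glo) served as the read-out.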

Test [4] can be described thus: qHTS of pediatric cancer cell lines to identify multiple opportunities for drug repurposing: Primary screen for DAOY cells (AID 1347090). Further: series mostly up to about 46 µM; nearly all actives have a fitted effect of over 55% in size. A digest of the protocol:
(§1)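 Eight- or eleven-point concentration series, 48 h treatment at 37 degrees C in growth media; readout CellTiter-Glo luminescence. Potency and efficacy were taken from the concentration-response curves.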

Test [5] in a line: qHTS of pediatric cancer cell lines to identify multiple opportunities for drug repurposing: Primary screen for SJ-GBM2 cells (AID 1347091). A digest of the protocol:
as §1

The nature of test [6]: qHTS of pediatric cancer cell lines to identify multiple opportunities for drug repurposing: Primary screen for A673 cells (AID 1347092). Further: nearly all actives have a fitted effect of over 45% in size. A digest of the protocol:
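Titration-based qHTS on A673 cells: MIPE compounds spanned 11 points (0.78 nM to 46 µM final), NPC compounds 8 points (0.59 nM to 46 µM final). Viability after 48 h was measured by ATP luminescence.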

Test [7] is described as follows: qHTS of pediatric cancer cell lines to identify multiple opportunities for drug repurposing: Primary screen for SK-N-MC cells (AID 1347093). Further: series mostly up to about 46 µM. A digest of the protocol:
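Metabolically active cells were quantified by ATP-dependent luminescence (CellTiter-Glo, 15 min at room temperature) following 48 h treatment. Cells had been plated at 500-1,000 per well and settled for 5 h beforehand.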

A short description of test [8]: qHTS of pediatric cancer cell lines to identify multiple opportunities for drug repurposing: Primary screen for BT-37 cells (AID 1347094). Further: series mostly up to about 57 µM. A digest of the protocol:
(§2)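 Readout: CellTiter-Glo luminescence, 48 h treatment. Controls DMSO (neutral) and bortezomib 2.3 µM final (positive). Potency and efficacy taken from primary-screen concentration-response curves.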

Test [9] is described as follows: qHTS of pediatric cancer cell lines to identify multiple opportunities for drug repurposing: Primary screen for NB-EBc1 cells (AID 1347095). A digest of the protocol: as §2
Test [10] is described as follows: qHTS of pediatric cancer cell lines to identify multiple opportunities for drug repurposing: Primary screen for U-2 OS cells (AID 1347096). Further: nearly all actives have a fitted effect of over 50% in size. The method, boiled down:
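Cells (500-1,000/well) in growth media were settled 5 h at 37 degrees C, then given compounds for 48 h. Viability was read as CellTiter-Glo luminescence. Primary runs used MIPE at 11 points (0.78 nM-46 µM) and NPC at 8 points (0.59 nM-46 µM); follow-ups used 11 points.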

Structures are written as SMILES. Records with an inconclusive call do not appear. Values without a mark were called inactive. Activity calls are given as the source filed them. The call rests on the fitted dose curve; in most records, active means well fitted curve in the direction sought with a large enough effect; inconclusive means small, poorly fitted or top-dose-only effect, or another doubt; inactive means no such curve, though single readings can be large; an effect the other way counts as inactive or inconclusive.

Consider `COc1cc(C(=S)N2CCOCC2)cc(OC)c1OC`, for which the Potency entry in test [1], in [2], in [3], in test [4], in [5] and in [6] was “inactive” throughout. The Potency result in test [7], in test [8], in test [9] and in test [10] was “inactive” each time.
Take `CC1(C)O[C@@H]2C[C@H]3[C@@H]4C[C@H](F)C5=CC(=O)CC[C@]5(C)[C@H]4[C@@H](O)C[C@]3(C)[C@]2(C(=O)CO)O1`: the Potency result in test [1], in test [2], in test [3], in [4], in test [5] and in test [6] was “inactive” each time. In addition, the Potency entry in test [7], in test [8], in [9] and in test [10] was “inactive” throughout.
On to `CC(O)(P(=O)(O)O)P(=O)(O)O`, for which the Potency result in test [1], in test [2], in [3], in test [4], in [5] and in test [6] was “inactive” throughout. The Potency entry in test [7], in test [8], in [9] and in [10] was “inactive” in each case.
In the case of `Cc1cc(=O)n(-c2ccccc2)n1C`, the Potency result in test [1], in test [2], in test [3], in test [4], in test [5] and in [6] was “inactive” throughout. Besides, the Potency result in test [7], in test [8], in [9] and in test [10] was “inactive” throughout.
For the compound `C[C@H](CCC(=O)O)[C@H]1CC[C@H]2[C@@H]3C(=O)C[C@@H]4CC(=O)CC[C@]4(C)[C@H]3CC(=O)[C@]12C`, the Potency entry in test [1], in test [2], in test [3], in [4], in test [5] and in test [6] was “inactive” in each case. Moreover, the Potency result in test [7], in [8], in test [9] and in [10] was “inactive” in each case.
As for `COC(=O)[C@@H]1CC2=CC(=O)CC[C@]2(C)[C@@]23O[C@@H]2C[C@@]2(C)[C@@H](CC[C@@]24CCC(=O)O4)[C@H]13`, the Potency entry in test [1], in test [2], in [3], in test [4], in [5] and in test [6] was “inactive” in each case. Besides, the Potency entry in test [7], in test [8], in test [9] and in [10] was “inactive” throughout.
For `CC[N+](CC)(CCNC(=O)C(=O)NCC[N+](CC)(CC)Cc1ccccc1Cl)Cc1ccccc1Cl`, the Potency result in [1], in test [2], in [3], in test [4], in test [5] and in test [6] was “inactive” in each case. Besides, the Potency result in test [7], in test [8], in test [9] and in test [10] was “inactive” throughout.
For the compound `NC(CO)(CO)CO`, the Potency entry in [1], in test [2], in [3], in test [4], in test [5] and in [6] was “inactive” each time. Further, the Potency result in test [7], in test [8], in test [9] and in [10] was “inactive” in each case.
As for `Cc1ccc(Nc2c(F)cccc2Cl)c(CC(=O)O)c1`, the Potency result in test [1], in [2], in [3], in [4], in [5] and in [6] was “inactive” throughout. Also, the Potency result in [7], in [9] and in test [10] was “inactive” in each case.
As for `COc1ccc(C2C(=O)c3ccccc3C2=O)cc1`, the Potency result in test [1], in [2], in [3], in [4], in [5] and in test [6] was “inactive” each time. The Potency result in test [7], in test [9] and in test [10] was “inactive” each time.
Turning to `C[C@]12CCC(=O)C=C1[C@@H]1C[C@@H]1[C@H]1[C@@H]3[C@@H]4C[C@@H]4[C@@]4(CCC(=O)O4)[C@@]3(C)CC[C@@H]12`, in [1], the Potency was 4.11 µM (active). The Potency entry in test [2], in test [3], in test [4], in test [5], in test [6] and in [8] was “inactive” each time. Also, the Potency result in [9] and in test [10] was “inactive” in each case.
As to `CC(Cc1ccccc1)(NC(=O)CN)c1ccccc1` (centres undefined), the Potency result in [1], in [2], in test [3], in [4], in test [5] and in test [6] was “inactive” throughout. The Potency result in test [7], in [8], in test [9] and in [10] was “inactive” in each case.
Regarding `C[C@]12C=CC(=O)C=C1[C@@H](F)C[C@@H]1[C@@H]2[C@@H](O)C[C@@]2(C)[C@H]1CC[C@]2(O)C(=O)CO`, the Potency entry in test [1], in test [2], in [3], in [4], in [5] and in test [6] was “inactive” in each case. Also, the Potency result in test [7], in test [9] and in test [10] was “inactive” throughout.
Take `O=C(O)CNC(=O)c1ccccc1`: the Potency entry in test [1], in [2], in test [3], in test [4], in test [5] and in [6] was “inactive” each time. Besides, the Potency entry in test [7], in test [9] and in test [10] was “inactive” each time.
On to `c1ccc(CNCCNCc2ccccc2)cc1`, for which the Potency entry in test [1], in test [2], in test [3], in [4], in test [5] and in [6] was “inactive” each time. Besides, the Potency result in [7], in test [9] and in test [10] was “inactive” each time.
In the case of `Cc1cc(O)c(C(C)C)cc1Cl`, the Potency result in test [1], in test [2], in test [3], in [4], in [5] and in test [6] was “inactive” in each case. Besides, the Potency result in test [7], in test [9] and in test [10] was “inactive” in each case.
As to `C/C=C/c1ccc(OC)cc1`, the Potency entry in test [1], in test [2], in test [3], in [4], in [5] and in test [6] was “inactive” throughout. Besides, the Potency result in [7], in [9] and in test [10] was “inactive” in each case.
On to `CCCCN1CCCC1C(=O)Nc1c(C)cc(C)cc1C` (centres undefined), for which the Potency result in [1], in test [2], in [3], in test [4], in test [5] and in [6] was “inactive” each time. The Potency entry in test [7], in [8], in test [9] and in test [10] was “inactive” in each case.
Regarding `C[C@]12CCC(=O)C=C1CC[C@H]1[C@@H]3CC[C@](O)(C(=O)CO)[C@@]3(C)C[C@H](O)[C@@]12F`, the Potency entry in test [1], in test [2], in test [3], in [4], in [5] and in [6] was “inactive” each time. For the same compound, the Potency result in [7], in test [9] and in test [10] was “inactive” each time.
For the compound `CC1(C)O[C@@H]2[C@@H](CO[C@@]3(COS(N)(=O)=O)OC(C)(C)O[C@@H]23)O1`, the Potency entry in test [1], in test [2], in test [3], in test [4], in test [5] and in test [6] was “inactive” throughout. The Potency entry in [7], in test [9] and in test [10] was “inactive” each time.
For the compound `CN=C(NC#N)Nc1ccc(C2=NNC(=O)CC2C)cc1` (centres undefined), the Potency result in test [1], in test [2], in test [3], in test [4], in [5] and in [6] was “inactive” each time. In addition, the Potency entry in test [7], in [8], in [9] and in test [10] was “inactive” each time.
For `CC1(C)O[C@@H]2C[C@H]3[C@@H]4C[C@H](F)C5=CC(=O)C=C[C@]5(C)[C@H]4[C@@H](O)C[C@]3(C)[C@]2(C(=O)CO)O1`, the Potency entry in test [1], in test [2], in test [3], in test [4], in test [5] and in test [6] was “inactive” throughout. Besides, the Potency result in test [7], in test [9] and in test [10] was “inactive” each time.
